Assay results as given in PubChem BioAssay (NCATS).
Inconclusive results are not listed. Active and inactive are the calls of the source. Unless noted, calls follow the shape of the full dose curve.

What was measured:
[1] = qHTS for Inhibitors of the Functional Ribonucleoprotein Complex (vRNP) of Lassa (LASV) Arenavirus: LASV Primary Screen - GLuc reporter signal (AID 1347082; calls by dose curve; tested in HEK293 reporter line; also: nearly all actives have a fitted effect of over 60% in size)
[2] = qHTS for Inhibitors of the Functional Ribonucleoprotein Complex (vRNP) of Lassa (LASV) Arenavirus: Viability assay - alamar blue signal for LASV Primary Screen (AID 1347083; calls by dose curve; tested in HEK293 reporter line; also: nearly all actives have a fitted effect of over 80% in size)
[3] = qHTS for Inhibitors of the Functional Ribonucleoprotein Complex (vRNP) of Lymphocytic Choriomeningitis Arenaviruses (LCMV): Viability assay - alamar blue signal for LCMV Primary Screen (AID 1347085; calls by dose curve; tested in HEK293 reporter line; also: nearly all actives have a fitted effect of over 80% in size)
[4] = target: Nucleoprotein (Lymphocytic choriomeningitis virus (strain Armstrong)) (UniProt P09992); experiment: qHTS for Inhibitors of the Functional Ribonucleoprotein Complex (vRNP) of Lymphocytic Choriomeningitis Arenaviruses (LCMV): LCMV Primary Screen - GLuc reporter signal (AID 1347086); also: nearly all actives have a fitted effect of over 70% in size
% is scaled to controls: 0 for no effect and ±100 for the full control effect.
Also: series mostly up to about 57 µM.

Sequence of Nucleoprotein (Lymphocytic choriomeningitis virus (strain Armstrong)) (P09992 whole entry, looked up): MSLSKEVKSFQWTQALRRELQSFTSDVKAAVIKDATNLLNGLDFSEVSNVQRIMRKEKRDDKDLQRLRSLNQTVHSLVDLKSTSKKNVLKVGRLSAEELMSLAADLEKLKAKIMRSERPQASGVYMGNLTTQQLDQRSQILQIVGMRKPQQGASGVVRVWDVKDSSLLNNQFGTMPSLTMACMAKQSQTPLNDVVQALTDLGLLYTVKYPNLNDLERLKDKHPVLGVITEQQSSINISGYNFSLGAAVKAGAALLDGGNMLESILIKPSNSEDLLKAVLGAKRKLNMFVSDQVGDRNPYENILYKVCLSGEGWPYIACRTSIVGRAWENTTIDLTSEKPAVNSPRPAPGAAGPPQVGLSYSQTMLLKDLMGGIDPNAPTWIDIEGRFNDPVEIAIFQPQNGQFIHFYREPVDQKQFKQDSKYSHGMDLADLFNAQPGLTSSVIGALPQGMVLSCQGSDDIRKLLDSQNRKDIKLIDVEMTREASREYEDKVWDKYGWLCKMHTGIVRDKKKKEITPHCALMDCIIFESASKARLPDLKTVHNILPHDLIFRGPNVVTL

CNCCC(Oc1ccccc1OC)c1ccccc1 (stereo not given)
inactive: Potency [1] | Potency [2] | Potency [3] | Potency [4]

CC1CC(OC(=O)C(O)c2ccccc2)CC(C)(C)N1C (stereo not given)
inactive: Potency [1] | Potency [2] | Potency [3] | Potency [4]

O=C(O)c1cn(C2CC2)c2cc(Cl)c(F)cc2c1=O
inactive: Potency [1] | Potency [2] | Potency [3] | Potency [4]

CCCCN=C(N)N=C(N)N
inactive: Potency [1] | Potency [2] | Potency [3] | Potency [4]

CCn1cc(C(=O)O)c(=O)c2cc(F)c(N3CCN(C)CC3)cc21
inactive: Potency [1] | Potency [2] | Potency [3] | Potency [4]

N[C@H](C(=O)O)c1ccc(O)cc1
inactive: Potency [1] | Potency [2] | Potency [3] | Potency [4]

CCCOc1ccccc1-c1nc2n[nH]nc2c(=O)[nH]1
inactive: Potency [1] | Potency [2] | Potency [3] | Potency [4]

CCN(CC)CC(=O)OCC(=O)[C@@]1(O)CC[C@H]2[C@@H]3CCC4=CC(=O)CC[C@]4(C)[C@H]3[C@@H](O)C[C@@]21C
inactive: Potency [1] | Potency [2] | Potency [3] | Potency [4]

COc1ccc2cc1Oc1ccc(cc1)C[C@H]1c3c(cc4c(c3Oc3cc5c(cc3OC)CCN(C)[C@@H]5C2)OCO4)CCN1C
inactive: Potency [1] | Potency [2] | Potency [3] | Potency [4]

CNc1c2c(nn1C)CCCC2
inactive: Potency [1] | Potency [2] | Potency [3] | Potency [4]

OC(CCCN1CCCCC1)(c1ccccc1)c1ccccc1
inactive: Potency [1] | Potency [2] | Potency [3] | Potency [4]

CCN1CCN(c2cc(-c3ccc(F)cc3)c3c(n2)CCCCCC3)CC1
inactive: Potency [1] | Potency [2] | Potency [3] | Potency [4]

C1CCC(C(CC2CCCCN2)C2CCCCC2)CC1 (stereo not given)
inactive: Potency [1] | Potency [2] | Potency [3] | Potency [4]

NCC(=O)O
inactive: Potency [1] | Potency [2] | Potency [3] | Potency [4]

C=CCSCC1Nc2cc(Cl)c(S(N)(=O)=O)cc2S(=O)(=O)N1 (stereo not given)
inactive: Potency [1] | Potency [2] | Potency [3] | Potency [4]

C[C@H](CCC(=O)O)[C@H]1CC[C@H]2[C@@H]3C(=O)C[C@@H]4CC(=O)CC[C@]4(C)[C@H]3CC(=O)[C@]12C
inactive: Potency [1] | Potency [2] | Potency [3] | Potency [4]

Clc1ccc(C(Cn2ccnc2)OCc2ccc(Sc3ccccc3)cc2)c(Cl)c1 (stereo not given)
inactive: Potency [1] | Potency [2] | Potency [3] | Potency [4]

C[C@@H]1CC[C@@]2(OC1)O[C@H]1C[C@H]3[C@@H]4CC[C@H]5C[C@@H](O)CC[C@]5(C)[C@H]4CC(=O)[C@]3(C)[C@H]1[C@@H]2C
inactive: activity change, negative = inhibition [1] -9.4% [at 5.82 µM] | activity change, negative = reduced viability [2] -7.37% [at 5.82 µM] | activity change, negative = lower viability [3] -0.186% [at 5.82 µM] | activity change, negative = inhibition [4] 19.7% [at 5.82 µM]

CC1=C(C(=O)O)N2C(=O)[C@@H](NC(=O)[C@H](N)C3=CCC=CC3)[C@H]2SC1
inactive: Potency [1] | Potency [2] | Potency [3] | Potency [4]

CNC(=O)Oc1ccc2c(c1)[C@]1(C)CCN(C)[C@@H]1N2C
inactive: Potency [1] | Potency [2] | Potency [3] | Potency [4]

CCOC(=O)c1cc(=O)c2c(OCC(COc3cccc4oc(C(=O)OCC)cc(=O)c34)OC(=O)[C@@H](N)CCCCN)cccc2o1
inactive: Potency [1] | Potency [2] | Potency [3] | Potency [4]

CC(=O)[C@H]1CC[C@H]2[C@@H]3CC=C4C[C@@H](O)CC[C@]4(C)[C@H]3CC[C@]12C
inactive: Potency [1] | Potency [2] | Potency [3] | Potency [4]

O=C(Nc1ccc(S(=O)(=O)N2CCOCC2)cc1)c1cc(Cl)ccc1NS(=O)(=O)c1ccc(Cl)s1
inactive: Potency [1] | Potency [2] | Potency [3] | Potency [4]

CCCc1nc(C)c2c(=O)[nH]c(-c3cc(S(=O)(=O)N4CCN(CC)CC4)ccc3OCC)nn12
inactive: Potency [1] | Potency [2] | Potency [3] | Potency [4]

C[N+](C)(C)CCCCCCCCCC[N+](C)(C)C
inactive: Potency [1] | Potency [2] | Potency [3] | Potency [4]

COC(=O)C1=C(C)NC(C)=C(C(=O)OC)C1c1ccccc1[N+](=O)[O-]
inactive: Potency [1] | Potency [2] | Potency [3] | Potency [4]

CN1CCN(c2c(F)cc3c(=O)c(C(=O)O)cn(CCF)c3c2F)CC1
inactive: Potency [1] | Potency [2] | Potency [3] | Potency [4]

Brc1c(NC2=NCCN2)ccc2nccnc12
inactive: Potency [1] | Potency [2] | Potency [3] | Potency [4]

O=C(c1ccc(F)cc1)C1CCN(CCn2c(=S)[nH]c3ccccc3c2=O)CC1
inactive: Potency [1] | Potency [2] | Potency [3] | Potency [4]

O=S1(=O)c2cccc3cccc(c23)N1CCCN1CCN(c2ccc(F)cc2)CC1
inactive: Potency [1] | Potency [2] | Potency [3] | Potency [4]

CN(CCCN1c2ccccc2CCc2ccccc21)CC(=O)c1ccc(Cl)cc1
inactive: Potency [1] | Potency [2] | Potency [3] | Potency [4]

CN1C[C@H](C(=O)N[C@]2(C)O[C@@]3(O)[C@@H]4CCCN4C(=O)[C@H](Cc4ccccc4)N3C2=O)C[C@@H]2c3cccc4[nH]cc(c34)C[C@H]21
inactive: Potency [1] | Potency [2] | Potency [3] | Potency [4]

CC(=O)CCC(=O)O
inactive: Potency [1] | Potency [2] | Potency [3] | Potency [4]

CN1CCC(=C2c3ccccc3Sc3ccccc32)CC1
inactive: Potency [1] | Potency [2] | Potency [3] | Potency [4]

c1cnc(N2CCN(Cc3ccc4c(c3)OCO4)CC2)nc1
inactive: Potency [1] | Potency [2] | Potency [3] | Potency [4]

CCOC(=O)Cn1cccc1-c1nc(-c2ccc(OC)cc2)c(-c2ccc(OC)cc2)s1
inactive: Potency [1] | Potency [2] | Potency [3] | Potency [4]

CC(C(O)c1ccc(O)cc1)N1CCC(Cc2ccccc2)CC1 (stereo not given)
inactive: Potency [1] | Potency [2] | Potency [3] | Potency [4]

C#CCN(C)CCCOc1ccc(Cl)cc1Cl
inactive: Potency [1] | Potency [2] | Potency [3] | Potency [4]

C[N+](C)(C)CC[N+]1(C)Cc2c(Cl)c(Cl)c(Cl)c(Cl)c2C1
inactive: Potency [1] | Potency [2] | Potency [3] | Potency [4]

CC(C)=CCOc1ccc(/C=C/C(=O)c2ccc(OCC=C(C)C)cc2OCC(=O)O)cc1
inactive: Potency [1] | Potency [2] | Potency [3] | Potency [4]

N[C@@H](Cc1c[nH]c2ccc(O)cc12)C(=O)O
inactive: Potency [1] | Potency [2] | Potency [3] | Potency [4]

Nc1c(NC/C=C\COc2cc(CN3CCCCC3)ccn2)c(=O)c1=O
inactive: Potency [1] | Potency [2] | Potency [3] | Potency [4]

CCOCCOC(=O)/C=C/c1ccc(OC)cc1
inactive: Potency [1] | Potency [2] | Potency [3] | Potency [4]

CC(C)COCC(CN(Cc1ccccc1)c1ccccc1)N1CCCC1 (stereo not given)
inactive: Potency [1] | Potency [2] | Potency [3] | Potency [4]

CCCCNc1cc(C(=O)O)cc(S(N)(=O)=O)c1Oc1ccccc1
inactive: Potency [1] | Potency [2] | Potency [3] | Potency [4]

OCc1cc(C(O)CNCCCCCCOCCCCc2ccccc2)ccc1O (stereo not given)
inactive: Potency [1] | Potency [2] | Potency [3] | Potency [4]

Oc1c(Cl)cc(Cl)c2cccnc12
inactive: Potency [1] | Potency [2] | Potency [3] | Potency [4]

CCN(CC)C(=O)N1CCN(C)CC1
inactive: Potency [1] | Potency [2] | Potency [3] | Potency [4]

CCCCCC(N)=O
inactive: Potency [1] | Potency [2] | Potency [3] | Potency [4]

CCCCNc1c(C(=O)OCC)c(C)nc2c1cnn2CC
inactive: Potency [1] | Potency [2] | Potency [3] | Potency [4]

O=C(O)Cc1ccc(CCNS(=O)(=O)c2ccc(Cl)cc2)cc1
inactive: Potency [1] | Potency [2] | Potency [3] | Potency [4]

O=C(O)Cc1ccc2c(c1)C(=O)c1ccccc1CO2
inactive: Potency [1] | Potency [2] | Potency [3] | Potency [4]

CN(C)CCOC1=Cc2ccccc2Sc2ccc(Cl)cc21
inactive: Potency [1] | Potency [2] | Potency [3] | Potency [4]

C=CCc1ccccc1OCC(O)CNC(C)C (stereo not given)
inactive: Potency [1] | Potency [2] | Potency [3] | Potency [4]

N[C@@H](CSCCCO)C(=O)O
inactive: Potency [1] | Potency [2] | Potency [3] | Potency [4]

CC(CC1c2ccccc2CCc2ccccc21)CN(C)C (stereo not given)
inactive: Potency [1] | Potency [2] | Potency [3] | Potency [4]

CCCCC1C(=O)N(c2ccccc2)N(c2ccccc2)C1=O
inactive: Potency [1] | Potency [2] | Potency [3] | Potency [4]

NC(N)=NC(=O)c1nc(Cl)c(N)nc1N
inactive: Potency [1] | Potency [2] | Potency [3] | Potency [4]

O=C1OC2(c3ccc(O)cc3Oc3cc(O)ccc32)c2ccccc21
inactive: Potency [1] | Potency [2] | Potency [3] | Potency [4]

Cc1ccc(Nc2c(F)cccc2Cl)c(CC(=O)O)c1
inactive: Potency [1] | Potency [2] | Potency [3] | Potency [4]
